Data on 7 compounds can be found in PubChem BioAssay (NCATS).

“And” between values parts separate entries of the source, which are not always exact repeats. Equal entries are not always repeated. Inconclusive results are not listed. The source made the active and inactive calls. Unless noted, calls come from the whole dose curve; as a rule, active = well fitted curve in the direction sought with a large enough effect; inconclusive = small, poorly fitted or top-dose-only effect, or another doubt; inactive = no such curve, though single readings can be large; an effect the other way counts as inactive or inconclusive.

Assay [1] is described as follows: Cell Viability - Jurkat (AID 426;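 active = dose-dependent loss of cell ATP signal giving a full or clear fitted curve, ranked by lower potency value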;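 note: potency is the fitted concentration of half-maximal effect; cells exposed to compound for 40 hours at 37 °C before ATP read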). Conditions: qHTS. The method in brief:
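Cytotoxicity was scored as loss of cellular ATP, measured by luciferase-based luminescence, in Jurkat clone E6-1 cells after 40 h compound treatment; tamoxifen and doxorubicin served as positive controls.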

Assay [2] can be described thus: Cell Viability - Hek293 (AID 427;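 active = compounds whose dose-response curve shows a full or clear partial loss of cell viability, called from curve shape rather than a numeric limit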;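 note: potency is the fitted concentration of half-maximal effect; cells exposed to compound for 40 hours at 37 °C before reading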). The note with it: qHTS. An outline of the steps: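 Luminescent ATP read-out (CellTiter-Glo, 20 min RT) after 40 hr compound exposure at 37 °C in complete medium. Signal normalized to DMSO (basal) and 100 uM tamoxifen (100% inhibition); concentration-response fitted with the standard Hill equation to give AC50.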
Assay [3] can be described thus: Cell Viability - Mesenchymal (AID 546).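 Note: cells exposed to compound for 40 hours before reading; 0% = DMSO only and -100% = 100 µM tamoxifen.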 Conditions: mesenchymal cells viability, qHTS; series mostly up to 91.7 µM. The method in brief:
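CellTiter-Glo luminescence (intracellular ATP, 20 min room temperature) after 40 hr compound exposure at 37 °C of 1000 glomerulus-derived human kidney mesenchymal cells/well; AC50 values obtained by fitting qHTS concentration-response data to the Hill equation.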

In assay [4] the target is Cytochrome P450 3A4 (Homo sapiens) (UniProt P08684). The experiment in a line: qHTS Assay for Inhibitors and Substrates of Cytochrome P450 3A4 (AID 884). Note: % is set by controls: 0 for no effect and ±100 for the full control effect; nearly all actives have a fitted effect of over 50% in size. Conditions: recombinant CYP3A4, Luciferin-PPXE luminescence; series mostly up to 57.1 µM. The method in brief: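 Luminescent readout of luciferin produced by CYP3A4 (20 nM) dealkylation of Luciferin-PPXE, 25 uM (its KM). NADPH-driven reaction ran 60 min at RT after 10 min compound preincubation; data scaled to 57 uM ketoconazole as 100% inhibition.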
Cytochrome P450 3A4 (Homo sapiens), sequence (P08684 whole entry, looked up): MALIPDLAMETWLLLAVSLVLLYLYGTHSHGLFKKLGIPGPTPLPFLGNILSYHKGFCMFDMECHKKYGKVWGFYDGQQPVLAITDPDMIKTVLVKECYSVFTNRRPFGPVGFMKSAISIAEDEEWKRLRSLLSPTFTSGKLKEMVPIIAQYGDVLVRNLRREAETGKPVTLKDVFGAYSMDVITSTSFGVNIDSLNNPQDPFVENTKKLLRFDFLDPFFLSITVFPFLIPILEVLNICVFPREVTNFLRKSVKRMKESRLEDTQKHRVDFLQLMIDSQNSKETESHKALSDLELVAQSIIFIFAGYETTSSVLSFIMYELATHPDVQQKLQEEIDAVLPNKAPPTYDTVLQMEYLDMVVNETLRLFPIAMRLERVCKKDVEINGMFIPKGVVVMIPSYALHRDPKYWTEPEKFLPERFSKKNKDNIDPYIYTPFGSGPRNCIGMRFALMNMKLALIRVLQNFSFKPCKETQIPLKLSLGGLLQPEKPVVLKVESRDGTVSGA

Assay [5] is described as follows: MultiTox-Fluor Cytotoxicity Assay - LYMP1-002 - Dead Cells (AID 960).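 Note: 0% = DMSO and 100% = tetraoctylammonium bromide; nearly all actives have a fitted effect of over 60% in size.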 The note with it: LYMP1-002 lymphoblastoid cells, dead-cell protease fluorescence; series mostly up to 46.1 µM. An outline of the steps:
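Concentration-dependent increases in membrane-leaked protease activity are quantified in LYMP1-002 cells after 16 hr treatment; values are normalized against DMSO and tetraoctylammonium bromide (15 uM) controls and AC50 derived by Hill modeling.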

A short description of assay [6]: Cell Viability - LYMP2-005 (AID 967).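 Note: plate controls were DMSO only for no effect and 92 µM tetraoctylammonium bromide control for full effect.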 The note with it: LYMP2-005 lymphoblastoid cell viability; series mostly up to 92.2 µM. An outline of the steps: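 Human lymphoblastoid LYMP2-005 cells, 2,500 per well in complete medium, rested 5 h at 37C then compound-treated 24 h at 37C. Intracellular ATP read by CellTiter-Glo luminescence after 30 min at room temperature; AC50 from Hill-equation fits of concentration-response data.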

Assay [7] is described as follows: Cell Viability - LYMP2-019 (AID 973).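 Note: 0% = DMSO alone and full effect = 92 µM tetraoctylammonium bromide; nearly all actives have a fitted effect of over 55% in size.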 Conditions: LYMP2-019 lymphoblastoid cell line viability; series mostly up to 92.2 µM. An outline of the steps: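 AC50 values come from Hill-equation modelling of qHTS concentration-response curves, where viability is measured as luciferase-based ATP luminescence in the lymphoblastoid line after 24 hr compound exposure in complete culture medium.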

A short description of assay [8]: Cell Viability - LYMP2-010 (AID 981).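 Note: cells exposed to compound for 24 hours at 37 °C; % is set by controls: 0 for no effect and ±100 for the full control effect; nearly all actives have a fitted effect of over 55% in size.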 Conditions: LYMP2-010 lymphoblastoid cell viability, qHTS; series mostly up to 92.2 µM. An outline of the steps: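 This 24 hr viability screen uses LYMP2-010 lymphoblastoid cells, quantifies ATP via luciferase luminescence, and derives AC50 from Hill fits of qHTS concentration-response data.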
The nature of assay [9]: Cell Viability - LYMP2-024 (AID 988).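 Note: cells exposed to compound for 24 hr at 37 °C; plate controls were DMSO only for no effect and 92 µM tetraoctylammonium bromide for full effect; nearly all actives have a fitted effect of over 60% in size.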 Conditions: LYMP2-024 lymphoblastoid cell viability; series mostly up to 92.2 µM. An outline of the steps:
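Cells at 2500 per well received compound for 24 hr after a 5 hr settling period. Viability was scored by CellTiter-Glo luminescence, with AC50 from Hill fits.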

Assay [10] is described as follows: Cell Viability - LYMP2-026 (AID 989). Note: % is set by controls: 0 for no effect and ±100 for the full control effect; nearly all actives have a fitted effect of over 50% in size. Conditions: LYMP2-026 lymphoblastoid cell viability, qHTS; series mostly up to 92.2 µM. The method in brief:
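Acute toxicity screen in complete culture medium, with 24 hr compound exposure at 37 C. Viability read as cellular ATP via luciferase reaction, with tetraoctylammonium bromide (6.4pM to 92 uM) as positive control.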

Assay [11] is described as follows: Cell Viability - LYMP1-002 - Assay at 40 hr (AID 994).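 Note: 0% = DMSO only and full inhibition = 92 µM tetraoctylammonium bromide; nearly all actives have a fitted effect of over 60% in size.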 The note with it: LYMP1-002 lymphoblastoid cell viability; series mostly up to 92.2 µM. The method in brief: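 Concentration-dependent ATP loss after 40 hr treatment at 37 C defined toxicity; AC50 values were obtained by fitting the standard Hill equation.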
The target in assay [12] is Peroxisome proliferator-activated receptor gamma (Homo sapiens) (UniProt P37231). The experiment in a line: qHTS assay for small molecule agonists of peroxisome proliferator-activated receptor gamma signaling (AID 588536; active = well fitted curve in the direction sought with a large enough effect in the signal ratio, with a control signal flat, not every such curve was filed as active; the % refers to the signal ratio;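 note: 0% = DMSO basal wells and 100% = rosiglitazone at 2 µM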). Conditions: HEK293 PPARg-UAS-bla, beta-lactamase ratio, 16 h, percent of rosiglitazone response, DMSO as zero; series mostly up to 76.7 µM. An outline of the steps: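 Compound treatment: 16 h, 37 C, HEK293 GeneBLAzer cells. Detection: CCF4, 2 h RT. Values: Hill-fit EC50, efficacy as % of 2 uM rosiglitazone.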
Peroxisome proliferator-activated receptor gamma (Homo sapiens), sequence (P37231 whole entry, looked up): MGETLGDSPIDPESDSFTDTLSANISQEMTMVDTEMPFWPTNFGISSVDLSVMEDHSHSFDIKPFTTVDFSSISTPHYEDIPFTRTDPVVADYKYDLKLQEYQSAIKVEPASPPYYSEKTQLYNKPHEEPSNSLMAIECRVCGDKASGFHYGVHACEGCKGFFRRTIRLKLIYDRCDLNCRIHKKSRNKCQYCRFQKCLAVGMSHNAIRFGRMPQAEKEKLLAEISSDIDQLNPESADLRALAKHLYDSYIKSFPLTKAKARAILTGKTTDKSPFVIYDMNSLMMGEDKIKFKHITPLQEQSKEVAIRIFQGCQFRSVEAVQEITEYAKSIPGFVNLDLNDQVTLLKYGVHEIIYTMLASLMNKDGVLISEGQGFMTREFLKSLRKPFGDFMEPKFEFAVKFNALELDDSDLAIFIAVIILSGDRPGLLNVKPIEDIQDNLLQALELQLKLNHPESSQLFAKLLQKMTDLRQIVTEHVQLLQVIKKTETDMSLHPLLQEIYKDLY

Assay [13] in a line: qHTS assay for small molecule agonists of retinoid X receptor alpha signaling (AID 588544; calls by dose curve). Conditions: HEK293T RXRa-UAS-bla, beta-lactamase reporter, 18 h; 530 nm emission.
For assay [14], the target named is Retinoic acid receptor RXR-alpha (Homo sapiens) (UniProt P19793). Described as above. Conditions: HEK293T RXRa-UAS-bla, beta-lactamase reporter, 18 h; series mostly up to 76.7 µM.
Retinoic acid receptor RXR-alpha (Homo sapiens), sequence (P19793 whole entry, looked up): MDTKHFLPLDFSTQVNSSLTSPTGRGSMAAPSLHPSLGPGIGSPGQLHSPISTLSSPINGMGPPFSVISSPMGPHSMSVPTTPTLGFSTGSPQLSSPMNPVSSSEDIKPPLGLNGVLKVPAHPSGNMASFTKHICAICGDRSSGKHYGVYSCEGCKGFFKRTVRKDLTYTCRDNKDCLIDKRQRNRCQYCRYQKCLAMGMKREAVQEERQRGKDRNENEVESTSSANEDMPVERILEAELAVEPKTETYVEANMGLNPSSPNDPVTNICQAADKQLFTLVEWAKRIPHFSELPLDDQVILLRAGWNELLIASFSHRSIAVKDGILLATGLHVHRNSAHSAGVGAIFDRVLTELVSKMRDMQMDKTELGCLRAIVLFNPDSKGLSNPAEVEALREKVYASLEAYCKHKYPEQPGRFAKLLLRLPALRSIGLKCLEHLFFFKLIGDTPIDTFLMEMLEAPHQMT
In assay [15] the target is Thyroid hormone receptor beta (Homo sapiens) (UniProt P10828). Description: qHTS assay for small molecule agonists of thyroid hormone receptor beta signaling (AID 588545; calls by dose curve). The note with it: TR-UAS-bla GripTite HEK 293, beta-lactamase ratio, agonist mode, 18 h; series mostly up to 76.7 µM. An outline of the steps:
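In this cell-based screen, titrated compounds act on HEK 293 cells held in medium with 2% charcoal/dextran FBS, NEAA and pyruvate for 18 hrs at 37 C. Responses are expressed relative to T3 (10 nM) as 100% and basal DMSO as 0%.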

A short description of assay [16]: qHTS assay for small molecule antagonists of retinoid X receptor alpha signaling (AID 588546).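 Note: cells stimulated with 9-cis-retinoic acid as agonist; % is set by controls: 0 for no effect and ±100 for the full control effect.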 Conditions: HEK293T RXRa-UAS-bla, beta-lactamase ratio, antagonist mode; measured here: W530 green channel, cytotoxicity proxy. An outline of the steps: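 Beta-lactamase reporter inhibition, read as CCF4 fluorescence ratio (ex 405, em 460/530 nm) after 2 h at RT. HEK293T UAS-bla cells, 2500/well, were stimulated with 9-cis-RA at 500 or 100 nM final alongside test compound for 18 h at 37 C.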

Assay [17] has as its target Tumor necrosis factor (Homo sapiens) (UniProt P01375). Description: qHTS assay to identify small molecules that stimulate Tumor Necrosis Factor-alpha (TNF-alpha) secretion (AID 651757; active = well fitted curve in the direction sought with a large enough effect in the signal ratio; the % refers to the signal ratio; note: 0% is about no effect). The note with it: Human cells, HTRF 665/615 ratio; series mostly up to 92.2 µM. The method in brief: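 Using 3000 THP-1 cells per well, compounds and controls were applied for 17 hrs at 37 C. Detection followed with two labeled anti-TNF-alpha antibodies (cryptate donor, XL665 acceptor) for 3 hr at room temperature, measured by TR-FRET.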

A short description of assay [18]: qHTS assay for small molecule antagonists of the retinoid-related orphan receptor gamma (ROR-gamma) signaling pathway - cell viability counter screen (AID 720652; active = well fitted curve in the direction sought with a large enough effect in the repeat runs; an effect the other way counts as inactive or inconclusive;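 note: CHO reporter cells with doxycycline-induced ROR-gamma expression; compound exposure lasted 16 hr before ATP read; % is set by controls: 0 for no effect and ±100 for the full control effect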). The note with it: RORgamma reporter cell line viability counter screen; series mostly up to 92.2 µM. An outline of the steps:
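ATP-based viability readout in the ROR-gamma reporter CHO cells after 16 hr compound exposure under doxycycline induction.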

For assay [19], the target named is Nuclear receptor subfamily 1 group I member 2 (Rattus norvegicus) (UniProt Q9R1A7). The experiment in a line: qHTS assay for small molecule activators of the rat pregnane X receptor (rPXR) signaling pathway (AID 651751; call rule not given here; note: 0% is about no effect). The note with it: rPXR reporter cells, luciferase (One-Glo), 24 h.
Nuclear receptor subfamily 1 group I member 2 (Rattus norvegicus), sequence (Q9R1A7 whole entry, looked up): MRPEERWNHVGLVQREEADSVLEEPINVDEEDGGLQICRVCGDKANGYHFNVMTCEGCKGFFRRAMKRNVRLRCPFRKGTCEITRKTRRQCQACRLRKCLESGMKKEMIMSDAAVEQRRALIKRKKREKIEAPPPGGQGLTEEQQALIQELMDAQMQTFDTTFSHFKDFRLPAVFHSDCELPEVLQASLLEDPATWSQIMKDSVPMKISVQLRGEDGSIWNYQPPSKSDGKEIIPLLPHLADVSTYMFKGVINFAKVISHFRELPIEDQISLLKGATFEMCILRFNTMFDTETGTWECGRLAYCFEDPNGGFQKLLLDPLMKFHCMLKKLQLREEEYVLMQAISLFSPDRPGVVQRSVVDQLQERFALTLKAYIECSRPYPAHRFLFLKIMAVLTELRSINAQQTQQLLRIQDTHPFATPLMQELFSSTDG
Assay [20] is described as follows: Cell Viability - SH-SY5Y (AID 544).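 Note: cells exposed to compound for 40 hours; 0% = DMSO alone and -100% = 100 µM tamoxifen; nearly all actives have a fitted effect of over 55% in size.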 The note with it: SH-SY5Y neuroblastoma cell viability; viability change, negative = cytotoxic: at 92.2 µM (top of the series). An outline of the steps: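 Quantitative HTS in SH-SY5Y neuroblastoma cells, 40 hr treatment at 37 °C, ATP content by luciferase luminescence; AC50 from Hill fits.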

Thyroid hormone receptor beta (Homo sapiens), sequence (P10828 whole entry, looked up): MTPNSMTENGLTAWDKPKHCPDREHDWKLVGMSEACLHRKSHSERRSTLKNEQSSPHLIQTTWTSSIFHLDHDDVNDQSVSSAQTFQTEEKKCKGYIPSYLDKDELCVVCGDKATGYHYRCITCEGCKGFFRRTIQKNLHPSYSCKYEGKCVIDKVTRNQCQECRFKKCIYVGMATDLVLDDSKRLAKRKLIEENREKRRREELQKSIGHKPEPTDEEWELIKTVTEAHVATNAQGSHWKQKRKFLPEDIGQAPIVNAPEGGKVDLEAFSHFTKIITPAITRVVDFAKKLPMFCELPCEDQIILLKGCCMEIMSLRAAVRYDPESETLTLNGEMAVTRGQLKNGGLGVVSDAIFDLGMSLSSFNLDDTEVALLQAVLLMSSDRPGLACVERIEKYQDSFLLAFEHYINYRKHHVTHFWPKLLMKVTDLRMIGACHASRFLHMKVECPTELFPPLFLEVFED
Tumor necrosis factor (Homo sapiens), sequence (P01375 whole entry, looked up): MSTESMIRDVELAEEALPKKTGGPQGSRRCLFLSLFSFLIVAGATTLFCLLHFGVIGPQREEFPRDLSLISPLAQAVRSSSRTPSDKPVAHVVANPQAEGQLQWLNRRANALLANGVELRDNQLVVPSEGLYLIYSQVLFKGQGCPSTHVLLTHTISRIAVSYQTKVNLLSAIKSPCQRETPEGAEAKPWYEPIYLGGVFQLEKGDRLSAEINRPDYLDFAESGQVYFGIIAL

Turning to `CC(C)(OOC(C)(C)c1ccccc1)c1ccccc1`, the Potency in assay [1] and in assay [2] was > 92 µM (inactive) in each case. In addition, the Potency result in assay [3], in [4], in assay [5], in [6], in assay [7] and in assay [8] was “inactive” in each case. For the same compound, the Potency result in [9], in assay [10], in assay [11], in [15] and in [18] was “inactive” each time. Besides, the outcome in assay [12], in assay [14] and in assay [17] was inactive. The max response in assay [13] was -7.49% and -13.6%; in assay [16], -11%; in assay [19], -3.9% (inactive) and 4.2% (inactive).
On to `CN(C)C(=O)Cl`, for which the Potency in assay [1] and in [2] was > 92 µM (inactive) throughout. In addition, the Potency entry in assay [20], in assay [3], in [4], in assay [6], in assay [7] and in assay [8] was “inactive” throughout. Besides, the Potency entry in assay [9], in [10], in assay [11] and in [18] was “inactive” each time. For the same compound, the result in [12], in assay [14] and in [17] was inactive. In addition, the max response in assay [13] is -5.01%; in assay [16], 3.53%; in [19], -2.26% (inactive).
Regarding `Clc1ccc(C(Cl)(Cl)Cl)cc1Cl`, the Potency in assay [1] and in assay [2] was > 92 µM (inactive) each time. In addition, the Potency entry in [20], in assay [3], in [4], in assay [6], in [7] and in assay [8] was “inactive” each time. In addition, the Potency entry in assay [9], in assay [10], in [11] and in assay [18] was “inactive” in each case. The result in assay [12], in assay [14] and in assay [17] was inactive. Further, the max response is -3.09% in assay [13], -6.09% in assay [16] and 3.68% (inactive) in assay [19].
Consider `O=[N+]([O-])c1cc(Cl)c(Cl)cc1Cl`, for which the Potency in [1] and in [2] was > 92 µM (inactive) in each case. In addition, the Potency result in assay [20], in assay [3], in [4], in assay [5], in assay [6] and in assay [7] was “inactive” each time. For the same compound, the Potency entry in [8], in [9], in assay [10], in [11], in assay [15] and in assay [18] was “inactive” in each case. Also, the result in assay [12], in [14] and in [17] was inactive. The values for the max response in [13], in assay [16] and in assay [19] were 10.7%, 2.5% and -0.165% (inactive), respectively.
In the case of `N#C/C(N)=C(/N)C#N`, the Potency in [1] and in assay [2] was > 92 µM (inactive) throughout. The Potency entry in [20], in assay [3], in assay [4], in assay [5], in assay [6] and in [7] was “inactive” throughout. Moreover, the Potency entry in [8], in [9], in assay [10], in assay [11], in assay [15] and in [18] was “inactive” throughout. In addition, the result in [12], in assay [14] and in assay [17] was inactive. Also, the max response is -4.63% in [13], -2.22% in [16] and -1.96% (inactive) in assay [19].
For `ClCCBr`, the Potency in assay [1] and in [2] was > 92 µM (inactive) in each case. The Potency result in assay [20], in [3], in [4], in [5], in [6] and in [7] was “inactive” throughout. Further, the Potency entry in assay [8], in [9], in assay [10], in [11], in assay [15] and in assay [18] was “inactive” in each case. Besides, the result in [12], in assay [14] and in assay [17] was inactive. For the same compound, the figures for the max response in assay [13], in assay [16] and in assay [19] were -16.9%, -4.86% and -0.231% (inactive), respectively.
With `CCCCOC(C)=O`, the Potency in [1] and in assay [2] was > 92 µM (inactive) throughout. In addition, the Potency result in assay [20], in assay [4], in [5], in [6], in assay [7] and in assay [8] was “inactive” throughout. The Potency entry in assay [9], in [10], in assay [11], in [15] and in assay [18] was “inactive” each time. Besides, the outcome in assay [12], in [14] and in [17] was inactive. Moreover, the results for the max response in [13] and in [16] were 6.81% and -8.9%, respectively.
